Where “and” joins values, the source holds several entries; their conditions need not be identical. Identical values can stand only once. For part of these data: Entries with a potency or affinity are not part of this list. Calls of active or inactive are those of the source.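 The calls were made as follows, unless noted: active = dose-response curve with midpoint inside the tested range, moderate steepness, significant amplitude and little compound fluorescence or bead-attachment interference; inactive = the rest.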

In assay [1] the target is Cell division control protein 42 homolog (Homo sapiens) (UniProt P60953). Nature of the assay: activated mutant Cdc42 GTP-binding inhibitors, dose response, biochemical, multiplex bead flow cytometry, Bodipy-FL-GTP (AID 1333;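 active = fitted half-maximal concentration within the tested dose range, moderate curve steepness, a statistically real signal drop, and little compound fluorescence or tag-binding interference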).
The target is the same in assay [2]. Nature of the assay: wildtype Cdc42 GTP-binding inhibitors, dose response, biochemical, multiplex bead flow cytometry, Bodipy-FL-GTP (AID 1334;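 active = fitted half-maximal concentration within the tested range, moderate curve steepness, significant signal drop, and little compound fluorescence or bead-linkage interference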). As to conditions: bead-based flow cytometry, Bodipy-FL-GTP binding to GST-Cdc42; at 100 µM (top of the series) unless noted. In general terms: Flow cytometry measures light scatter and fluorescence of single cells or particles in a stream.

Assay [3] concerns the target Ras-related C3 botulinum toxin substrate 1 (Homo sapiens) (UniProt P63000). Nature of the assay: wildtype Rac1 GTP binding inhibitors, dose response, biochemical, multiplex bead flow cytometry (AID 1340;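 active = dose curve with midpoint inside tested range, moderate steepness, plateau gap beyond fit error, low compound glow and bead-link interference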). As to conditions: GST-Rac1 beads, Bodipy-FL-GTP binding; at 100 µM (top of the series) unless noted.
For assay [4], the target named is GTPase HRas (Homo sapiens) (UniProt P01112). Nature of the assay: inhibitors of GTP binding to wildtype Ras, dose response, biochemical, multiplex bead flow cytometry (AID 1335;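 active = fitted half-maximal concentration within 10 nM to 100 µM, steepness 0.5 to 2, significant signal drop, low assay interference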). As to conditions: bead-based flow cytometry, Bodipy-GTP binding to GST-Ras; at 100 µM (top of the series) unless noted.
Assay [5] relates to Ras-related protein Rab-7a (dog), GTP binding. Nature of the assay: Rab7 GTP binding inhibitors, potency, dose response, biochemical, wildtype, multiplex bead flow cytometry (AID 1336; call rule not given here).
The target of assay [6] is GTPase HRas (Homo sapiens) (UniProt P01112). Nature of the assay: activated Ras mutant GTP binding inhibitors, dose response, biochemical, multiplex bead flow cytometry (AID 1341).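 Also: GST-tagged constitutively activated Ras mutant immobilized on beads and multiplexed with other GTPases.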
Assay [7] is described as follows: RPL19A-GFP modulators, yeast TOR pathway, confirmation, cell-based, S. cerevisiae, flow cytometry, cherry picks, mother/daughter gates (AID 2270;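 active = GFP response below 50% of the DMSO control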). As to conditions: S. cerevisiae RPL19A-GFP strain, 3 h, at 10 µM, stronger effect = lower value, 100 = same GFP as DMSO wells.
A short description of assay [8]: LAP4-GFP expression modulators in yeast, confirmation, cell-based, cherry picks, flow cytometry, mother/daughter gates (AID 2271;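 active = GFP response above 150% of the DMSO control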;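 also: ratio of sample to DMSO plate mean so 100% equals DMSO level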). Particulars: S. cerevisiae LAP4-GFP strain, 3 h, at 10 µM, stronger effect = higher value, 100 means same as DMSO control.
A short description of assay [9]: modulators of MEP2-GFP levels in yeast, confirmation, S. cerevisiae, flow cytometry GFP, cherry picks (AID 2272;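 active = GFP response above 150% of the DMSO control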;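 also: ratio of well signal to plate DMSO mean so 100% equals DMSO level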). Particulars: S. cerevisiae MEP2-GFP strain, 3 h, at 10 µM, stronger effect = higher value.
The nature of assay [10]: AGP1-GFP expression modulators, hit retest, confirmation, cell-based, flow cytometry, S. cerevisiae, cherry picks (AID 2273;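 active = GFP response above 150% of the DMSO level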;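 also: median GFP channel fluorescence over the whole cell population gate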). Particulars: S. cerevisiae AGP1-GFP strain, 3 h, at 10 µM.
Assay [11] in a line: modulators of CIT2-GFP expression in yeast, confirmation, S. cerevisiae, GFP fusion, cherry picks, mother/daughter gates (AID 2274;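 active = GFP response above 150% of the DMSO level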). Particulars: S. cerevisiae CIT2-GFP strain, flow cytometry, 3 h, at 10 µM, stronger effect = higher value.
The mark [12] stands for this setting: measured here: daughter cell gate.
Where [13] appears, read: measured here: mother cell gate.

Chain of GTPase HRas (Homo sapiens) (P01112 whole entry, looked up): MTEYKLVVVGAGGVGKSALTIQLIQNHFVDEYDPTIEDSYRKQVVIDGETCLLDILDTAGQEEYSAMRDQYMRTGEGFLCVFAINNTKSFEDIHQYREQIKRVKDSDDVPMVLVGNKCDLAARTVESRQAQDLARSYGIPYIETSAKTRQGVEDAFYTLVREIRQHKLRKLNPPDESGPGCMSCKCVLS
Chain of Cell division control protein 42 homolog (Homo sapiens) (P60953 whole entry, looked up): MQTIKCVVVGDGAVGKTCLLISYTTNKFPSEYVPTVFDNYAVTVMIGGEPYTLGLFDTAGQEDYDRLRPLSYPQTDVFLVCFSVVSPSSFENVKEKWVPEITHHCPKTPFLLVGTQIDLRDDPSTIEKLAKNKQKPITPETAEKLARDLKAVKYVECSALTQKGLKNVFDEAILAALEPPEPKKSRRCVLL

Turning to `Cc1cc(C(=O)O)sc1CNCc1ccccc1Cl`, the outcome in assay [1] was inactive. In addition, in [2], the fluorescence, percent of control (lower = inhibition) amounted to 60.4%. Further, the GTP binding signal, raw median fluorescence (lower = inhibition) (MCF (arbitrary fluorescence units)) in assay [3] is 33.9.

With `O=C1/C(=C\c2cccnc2)Sc2ccccc21`, the molecule was called inactive in assay [1], in [5] and in assay [6]. In assay [2], the fluorescence, percent of control (lower = inhibition) was 29.1%. Further, the GTP binding, percent of control in [4] was found to be 62.4%.

Take `Cc1ccc(NC(=O)C2=C(c3ccccc3)S(=O)(=O)CCS2(=O)=O)cc1`: the fluorescence, percent of control (lower = inhibition) in assay [2] came to 22.2%. The GTP binding, percent of control in assay [4] was 79.3%. Also, the molecule was called inactive in assay [5] and in assay [6]. The molecule also yielded a GTP binding signal, raw median fluorescence (lower = inhibition) (MCF (arbitrary fluorescence units)) in assay [3] of 222.

On to `Cc1cc(C(=O)Oc2ccccc2C(=O)O)c(C)o1`, for which the call in assay [1] and in [6] was inactive. Besides, the fluorescence, percent of control (lower = inhibition) in assay [2] stood at 61.1%.

With `NS(=O)(=O)c1ccc(N2N=C(c3ccccc3)CC2c2ccccc2)cc1` (stereo unspecified), the outcome in assay [1], in assay [5] and in assay [6] was inactive. In addition, the GTP binding, percent of control in [4] is 68% and 97.6%. In addition, in [3], the GTP binding signal, raw median fluorescence (lower = inhibition) (MCF (arbitrary fluorescence units)) is 223 and 99.4.

As for `COCCn1c(=S)[nH]c2cc(C(=O)N3CCc4ccccc4C3)ccc2c1=O`, the call in assay [1], in [5] and in assay [6] was inactive. Moreover, the fluorescence, percent of control (lower = inhibition) in [2] turned out to be 35.6%. Besides, the GTP binding, percent of control in [4] was 83.9%.

As to `CC(C)Oc1ccc(/C=N/NC(=O)c2ccc(N(Cc3ccccc3)S(C)(=O)=O)cc2)cc1`, the outcome in assay [1], in [5] and in assay [6] was inactive. The molecule also came in with a fluorescence, percent of control (lower = inhibition) in assay [2] of 43.8%. Besides, the GTP binding, percent of control in assay [4] was 57.5%.

`O=C(O)c1ccccc1Oc1ccccc1`: the result in assay [1] and in assay [6] was inactive. In [2], this molecule displayed a fluorescence, percent of control (lower = inhibition) of 83.7%. In assay [4], this molecule showed a GTP binding, percent of control of 100%. In assay [3], this molecule yielded a GTP binding signal, raw median fluorescence (lower = inhibition) (MCF (arbitrary fluorescence units)) of 65.

As for `O=C(Nc1nc(-c2ccc(S(=O)(=O)N3CCCC3)cc2)cs1)c1ccco1`, the outcome in assay [1], in [5] and in [6] was inactive. Besides, the fluorescence, percent of control (lower = inhibition) in [2] is 49.8%. In addition, the GTP binding, percent of control in [4] came to 118%.

As to `COc1cccc(-n2nnnc2S(C)(=O)=O)c1`, the fluorescence, percent of control (lower = inhibition) in assay [2] was found to be 34%. The molecule further had a GTP binding, percent of control in assay [4] of 59.3%. Besides, the result in assay [5] and in assay [6] was inactive. The molecule further returned a GTP binding signal, raw median fluorescence (lower = inhibition) (MCF (arbitrary fluorescence units)) in [3] of 157.

`O=C(O)/C=C/c1cn(Cc2ccccc2)nc1-c1ccc(Cl)cc1`: the molecule was called inactive in [1], in assay [5] and in assay [6]. For the same molecule, in assay [2], the fluorescence, percent of control (lower = inhibition) came out at 34.9%. Further, the GTP binding, percent of control in [4] turned out to be 84.9%.

Take `CCOC(=O)Cn1nnnc1C(C(C)C)N(Cc1cccs1)Cc1cc2cc(C)ccc2[nH]c1=O` (stereo unspecified): the molecule was called inactive in [1], in assay [5] and in assay [6]. The GTP binding, percent of control in assay [4] was determined as 181%. In assay [3], the GTP binding signal, raw median fluorescence (lower = inhibition) (MCF (arbitrary fluorescence units)) is 181.

For `O=C(Nc1ccccc1)C1=C(c2ccccc2)S(=O)(=O)CCS1(=O)=O`, the fluorescence, percent of control (lower = inhibition) in assay [2] is 21.5%. For the same molecule, the GTP binding, percent of control in [4] is 72.8%. Moreover, the molecule was classed as inactive in [5] and in [6]. Besides, the GTP binding signal, raw median fluorescence (lower = inhibition) (MCF (arbitrary fluorescence units)) in assay [3] amounted to 217.

As to `Cc1ccc(-n2c(=O)cc(N3CCc4ccccc4C3)[nH]c2=O)cc1`, the molecule was classed as inactive in assay [1], in [5] and in assay [6]. In assay [2], this molecule showed a fluorescence, percent of control (lower = inhibition) of 58.7%. Also, the GTP binding signal, raw median fluorescence (lower = inhibition) (MCF (arbitrary fluorescence units)) in assay [3] worked out at 251.

Regarding `CCS(=O)(=O)N1N=C(c2cccc(NS(C)(=O)=O)c2)CC1c1ccc(C)cc1` (stereo unspecified), the outcome in assay [1], in [5] and in assay [6] was inactive. In assay [3], the GTP binding signal, raw median fluorescence (lower = inhibition) (MCF (arbitrary fluorescence units)) amounted to 230. The GFP response vs DMSO in [7] is 100% (inactive); in assay [7] (setting [12]), 99.1%; in assay [7] (setting [13]), 101%; in assay [9], 116% (inactive). The GFP response relative to DMSO in assay [8] was 101% (inactive); in assay [8] (measured here: daughter cell gate response) it was 97.5%; in [8] (measured here: mother cell gate response), 100%. The GFP response, % of DMSO was 104% (inactive) in [10], 108% (inactive) in assay [11], 105% in assay [11] (setting [12]) and 108% in [11] (setting [13]).

The values are drawn from PubChem BioAssay.
